From PubChem BioAssay come the findings set out here.

Calls of active or inactive are those of the source.

Assay [1] is described as follows: binders of probe aFSTL3 on microarray, primary screen, stem cell growth factor project, biochemical, small-molecule microarray, fluorescence 635/667 (AID 1064).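 Further: measures binding of the biotinylated anti-FSTL3 antibody to printed compounds.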 To be noted: higher = more signal.
The nature of assay [2]: binders from COS7 lysate, DM2A8 probe, primary screen, torsin A project, cell lysate, small-molecule microarray, fluorescence 635/667 (AID 1065). To be noted: higher = more signal, COS7 lysate expressing mutant human TOR1A.
A short description of assay [3]: binders of probe aFGF2 on microarray, primary screen, stem cell growth factor project, biochemical, small-molecule microarray, fluorescence 635/667 (AID 1067).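 Further: measures binding of biotinylated aFGF2 protein to printed compounds on slides; z-score merges feature fluorescence and signal-to-noise across triplicate slides.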 To be noted: higher = more signal.
The nature of assay [4]: binders of probe aFGF10 on microarray, primary screen, stem cell growth factor project, biochemical, small-molecule microarray, fluorescence 635/667 (AID 1071).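 Further: score merges 667 nm spot intensity and signal to noise from triplicate slides.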 To be noted: higher = more signal.
The target of assay [5] is Neurogenic locus notch homolog protein 2 (Homo sapiens) (UniProt Q04721). Nature of the assay: Notch2 binders on small-molecule microarrays, primary screen, biochemical, small-molecule microarray, 635 nm fluorescence, stem cell growth factors (AID 1073). The settings on record: Notch2 binding, higher = more signal.
Assay [6] addresses Pro-neuregulin-1, membrane-bound isoform (Homo sapiens) (UniProt Q02297). Nature of the assay: NRG1 binders on small-molecule microarrays, primary screen, psychiatric disease protein project, biochemical, small-molecule microarray, fluorescence 635/667 (AID 1075).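 Further: score combines 667 nm spot fluorescence with signal to noise.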 To be noted: NRG1 binding, 635 nm fluorescence, higher = more signal.
Assay [7] deals with Neuregulin-1 EGF-like domain. The assay can be described thus: binders of neuregulin-1 EGF-like domain, primary screen, biochemical, small-molecule microarray, 635 nm fluorescence (AID 1081).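 Further: binding of the protein to compounds printed on small-molecule microarray slides.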 The settings on record: small-molecule microarray binding, higher = more signal.
Assay [8] can be described thus: FRG1 promoter luciferase signal modulators, primary screen, FRG1 inhibition for FSHD, cell-based, C2C12 myotubes, firefly/Renilla luciferase, luminescence (AID 1084). The settings on record: higher = more signal, called active from +8 up or from −8 down.
A short description of assay [9]: binders of probe aFST on microarray, primary screen, stem cell growth factor project, biochemical, small-molecule microarray, fluorescence 635/667 (AID 1086).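 Further: score merges 667 nm fluorescence with signal-to-noise of each printed compound spot.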 To be noted: higher = more signal.
Assay [10] is described as follows: binders of probe aHhip on microarray, primary screen, stem cell growth factor project, biochemical, small-molecule microarray, fluorescence 635/667 (AID 1087).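 Further: score merges spot fluorescence at 667nm with spot signal to noise ratio.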 To be noted: higher = more signal.
In assay [11] the test system is PRMT1 (protein arginine N-methyltransferase 1). Nature of the assay: PRMT1 binders on small-molecule microarrays, primary screen, biochemical, small-molecule microarray, 635 nm fluorescence (AID 1088).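 Further: binding of Prmt1 protein to compounds spotted on small-molecule microarray slides.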 The settings on record: small-molecule microarray binding, higher = more signal.
A short description of assay [12]: yeast growth modulation, basal conditions, primary screen, YJM789 clinical isolate, OD600, 24 h (AID 1089).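 Further: growth of clinical yeast isolate S. cerevisiae YJM 789 seeded 1000 cells per well; test concentration not given here.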 To be noted: S. cerevisiae YJM789 growth, higher = more signal, called active from +8 up or from −8 down.
Assay [13] is described as follows: fission yeast growth modulation, primary screen, strain 972, OD600, 24 h, no modulator (AID 1090).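 Further: basal condition with compound alone and no growth modifier present; test concentration not given here.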 To be noted: S. pombe 972 growth, higher = more signal, called active from +8 up or from −8 down.
Assay [14] in a line: S. cerevisiae growth modulation with rapamycin, primary screen, strain BY4716, OD600, 96 h (AID 1091). Further: test concentration not given here. To be noted: higher = more signal, called active from +8 up or from −8 down.
Assay [15] has as its target Torsin-1A-interacting protein 2 (Homo sapiens) (UniProt Q8NFQ8). The assay can be described thus: LULL1 binders on small-molecule microarray, primary screen, cell lysate, human LULL1 lysate, 635/667 nm fluorescence (AID 1092).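 Further: probe is lysate of COS7 cells overexpressing human LULL1; score merges per-feature 667 nm fluorescence with signal-to-noise.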 The settings on record: hLULL1 lysate binding, 635 nm fluorescence, higher = more signal.
Assay [16] can be described thus: E. coli growth modulation, two-sided OD650, primary screen, E. coli filamentation project, strain DRC41, 24 h (AID 1093).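 Further: MC1000 strain lacking acrAB efflux and sulA so SOS filamentation is blocked; test concentration not given here.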 The settings on record: OD650, 24 h, higher = more signal, called active from +8 up or from −8 down.
A short description of assay [17]: small-molecule microarray binders of probe aLefty2, primary screen, biochemical, biotinylated probe, 635/667 nm fluorescence (AID 1094).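 Further: score merges spot fluorescence near 667 nm with spot signal-to-noise ratio.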 To be noted: higher = more signal.
For assay [18], the system named is Noggin (protein binding on small-molecule microarray). The assay can be described thus: Noggin binders on small-molecule microarray, primary screen, biochemical, 635/667 nm fluorescence (AID 1095).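 Further: score merges 667 nm feature fluorescence with signal to noise over triplicate slides.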 The settings on record: 635 nm fluorescence, higher = more signal.
For assay [19], the target named is Neurogenic locus notch homolog protein 3 (Homo sapiens) (UniProt Q9UM47). The assay can be described thus: NOTCH3 binders on small-molecule microarray, primary screen, biochemical, 635/667 nm fluorescence (AID 1096). The settings on record: NOTCH3 binding, 635 nm fluorescence, higher = more signal.
Assay [20] can be described thus: small-molecule microarray binders of probe aEGFR, primary screen, biochemical, biotinylated probe, 635/667 nm fluorescence (AID 1097).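 Further: probe is a biotinylated anti-EGFR antibody binding compounds printed on slides; score combines fluorescence near 667 nm and signal to noise of each spot.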 To be noted: higher = more signal.

Sequence of Neurogenic locus notch homolog protein 2 (Homo sapiens) (Q04721 whole entry, looked up, canonical isoform): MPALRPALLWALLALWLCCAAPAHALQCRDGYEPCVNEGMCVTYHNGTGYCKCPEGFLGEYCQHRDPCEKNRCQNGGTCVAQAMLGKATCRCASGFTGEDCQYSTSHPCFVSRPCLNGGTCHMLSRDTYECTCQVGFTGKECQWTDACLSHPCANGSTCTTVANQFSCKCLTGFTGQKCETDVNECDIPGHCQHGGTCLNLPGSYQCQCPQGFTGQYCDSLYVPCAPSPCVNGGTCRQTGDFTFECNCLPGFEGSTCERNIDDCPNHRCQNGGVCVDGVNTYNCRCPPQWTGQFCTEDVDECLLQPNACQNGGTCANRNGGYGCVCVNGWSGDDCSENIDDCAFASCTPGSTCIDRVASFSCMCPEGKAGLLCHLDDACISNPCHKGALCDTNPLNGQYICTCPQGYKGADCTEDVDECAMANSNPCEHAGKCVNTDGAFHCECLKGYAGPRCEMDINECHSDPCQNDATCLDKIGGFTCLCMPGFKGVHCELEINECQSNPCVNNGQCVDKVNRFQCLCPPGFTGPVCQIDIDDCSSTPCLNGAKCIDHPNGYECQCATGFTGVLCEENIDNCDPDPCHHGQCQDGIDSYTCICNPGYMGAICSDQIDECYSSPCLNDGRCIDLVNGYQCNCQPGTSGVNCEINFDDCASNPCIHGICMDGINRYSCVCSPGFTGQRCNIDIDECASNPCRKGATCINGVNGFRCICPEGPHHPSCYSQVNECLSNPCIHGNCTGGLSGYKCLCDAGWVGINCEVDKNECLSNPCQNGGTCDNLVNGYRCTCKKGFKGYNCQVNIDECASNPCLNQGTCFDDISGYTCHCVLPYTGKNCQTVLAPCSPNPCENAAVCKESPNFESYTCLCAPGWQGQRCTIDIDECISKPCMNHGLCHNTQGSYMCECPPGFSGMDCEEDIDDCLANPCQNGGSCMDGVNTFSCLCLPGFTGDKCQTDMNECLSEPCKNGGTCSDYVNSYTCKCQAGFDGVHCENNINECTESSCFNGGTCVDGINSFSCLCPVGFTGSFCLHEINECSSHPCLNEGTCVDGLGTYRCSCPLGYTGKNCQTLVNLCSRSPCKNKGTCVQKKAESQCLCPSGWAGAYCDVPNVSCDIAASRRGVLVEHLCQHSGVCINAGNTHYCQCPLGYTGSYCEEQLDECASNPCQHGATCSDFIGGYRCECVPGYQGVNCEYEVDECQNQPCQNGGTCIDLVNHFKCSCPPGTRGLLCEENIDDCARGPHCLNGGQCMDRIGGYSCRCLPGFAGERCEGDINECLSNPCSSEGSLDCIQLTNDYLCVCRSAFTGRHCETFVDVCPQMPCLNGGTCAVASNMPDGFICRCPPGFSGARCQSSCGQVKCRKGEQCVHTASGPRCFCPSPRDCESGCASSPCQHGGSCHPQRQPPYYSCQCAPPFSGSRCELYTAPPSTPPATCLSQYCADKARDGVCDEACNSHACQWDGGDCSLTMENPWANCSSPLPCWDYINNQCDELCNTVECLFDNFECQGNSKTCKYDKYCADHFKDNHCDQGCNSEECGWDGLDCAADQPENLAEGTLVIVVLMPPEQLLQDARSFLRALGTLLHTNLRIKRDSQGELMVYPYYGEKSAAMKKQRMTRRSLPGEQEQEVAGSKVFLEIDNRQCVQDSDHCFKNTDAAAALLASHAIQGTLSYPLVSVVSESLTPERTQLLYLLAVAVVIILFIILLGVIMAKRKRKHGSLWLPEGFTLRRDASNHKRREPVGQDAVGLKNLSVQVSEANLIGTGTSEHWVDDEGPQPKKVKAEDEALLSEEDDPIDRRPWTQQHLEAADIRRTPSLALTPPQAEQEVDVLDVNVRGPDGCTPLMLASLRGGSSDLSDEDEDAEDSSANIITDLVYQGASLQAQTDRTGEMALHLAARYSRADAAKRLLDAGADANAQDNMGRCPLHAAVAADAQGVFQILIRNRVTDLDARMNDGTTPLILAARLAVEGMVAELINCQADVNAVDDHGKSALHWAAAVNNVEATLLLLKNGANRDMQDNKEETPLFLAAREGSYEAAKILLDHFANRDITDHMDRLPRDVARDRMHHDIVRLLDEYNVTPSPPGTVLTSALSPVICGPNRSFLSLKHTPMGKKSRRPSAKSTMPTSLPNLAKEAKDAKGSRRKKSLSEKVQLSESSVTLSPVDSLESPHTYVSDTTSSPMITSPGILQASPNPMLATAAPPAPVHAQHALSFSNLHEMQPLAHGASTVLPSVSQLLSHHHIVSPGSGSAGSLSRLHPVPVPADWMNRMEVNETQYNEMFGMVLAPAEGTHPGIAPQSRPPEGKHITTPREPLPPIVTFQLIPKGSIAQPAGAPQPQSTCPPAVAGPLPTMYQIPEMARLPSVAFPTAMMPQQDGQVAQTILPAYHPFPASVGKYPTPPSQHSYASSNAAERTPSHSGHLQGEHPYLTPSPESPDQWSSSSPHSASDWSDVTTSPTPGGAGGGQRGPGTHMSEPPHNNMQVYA
Sequence of Pro-neuregulin-1, membrane-bound isoform (Homo sapiens) (Q02297 whole entry, looked up, the tested form may be a part, canonical isoform): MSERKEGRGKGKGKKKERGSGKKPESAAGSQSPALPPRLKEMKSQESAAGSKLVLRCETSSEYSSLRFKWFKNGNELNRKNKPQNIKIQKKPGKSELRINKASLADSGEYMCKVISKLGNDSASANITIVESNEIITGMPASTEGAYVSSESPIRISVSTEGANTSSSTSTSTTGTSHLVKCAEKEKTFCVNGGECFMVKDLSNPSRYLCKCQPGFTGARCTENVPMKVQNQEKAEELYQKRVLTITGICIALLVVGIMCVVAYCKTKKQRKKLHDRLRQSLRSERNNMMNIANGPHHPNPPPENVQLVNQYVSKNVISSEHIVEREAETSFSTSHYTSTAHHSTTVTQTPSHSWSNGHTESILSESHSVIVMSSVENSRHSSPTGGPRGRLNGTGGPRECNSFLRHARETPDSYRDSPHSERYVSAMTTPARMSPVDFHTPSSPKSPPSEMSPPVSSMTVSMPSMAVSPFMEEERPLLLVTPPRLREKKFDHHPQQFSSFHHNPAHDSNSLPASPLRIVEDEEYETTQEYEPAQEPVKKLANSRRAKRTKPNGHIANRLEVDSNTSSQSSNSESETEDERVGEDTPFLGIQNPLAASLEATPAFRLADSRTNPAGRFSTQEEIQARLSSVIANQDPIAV
Sequence of Torsin-1A-interacting protein 2 (Homo sapiens) (Q8NFQ8 whole entry, looked up): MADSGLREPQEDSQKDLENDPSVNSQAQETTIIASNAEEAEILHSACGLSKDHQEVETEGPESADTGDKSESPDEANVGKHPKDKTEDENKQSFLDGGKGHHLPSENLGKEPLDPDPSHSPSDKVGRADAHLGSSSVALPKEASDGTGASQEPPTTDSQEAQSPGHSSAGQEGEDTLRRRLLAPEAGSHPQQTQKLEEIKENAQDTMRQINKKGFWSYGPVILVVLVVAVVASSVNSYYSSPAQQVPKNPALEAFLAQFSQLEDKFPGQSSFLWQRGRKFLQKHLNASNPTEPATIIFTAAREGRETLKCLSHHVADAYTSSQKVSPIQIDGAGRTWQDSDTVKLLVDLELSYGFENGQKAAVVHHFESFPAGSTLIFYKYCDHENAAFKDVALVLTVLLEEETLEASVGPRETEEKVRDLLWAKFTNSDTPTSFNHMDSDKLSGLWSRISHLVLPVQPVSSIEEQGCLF

In the case of `COc1ccc(OC[C@H]2CN3[C@@H](CC[C@@H](C)[C@@H]3c3ccc(Br)cc3)C(=O)O2)cc1`, the composite z-score in [1] was -0.358; in assay [2], 0.722; in assay [3] it was -0.181; in [4], 0.243; in assay [5], -0.142; in [6], 0.165. Moreover, the composite z-score was -0.228 in assay [7]; -0.115 in [9]; -0.109 in [10]; 0.591 in assay [11]; 0.184 in assay [15]; -0.198 in assay [17]. Moreover, the composite z-score in [18] was 0.318; in [19], -0.175; in [20], -0.0082. For the same molecule, the z-score in assay [8] was -0.539 (inactive); in assay [12] it was -0.313 (inactive); in [13] it was -0.237 (inactive); in assay [14], 0.179 (inactive); in [16], -0.915 (inactive).
On to `CCOC(=O)[C@H](Cc1ccccc1)NC(=O)CCC1CC(OC(=O)NCc2ccc3c(c2)OCO3)CC2(CCCC(COC(=O)NCCCN3CCCC3=O)O2)O1` (stereo not given in full), for which the composite z-score is -0.578 in [1]; 0.163 in assay [2]; -0.0001 in [3]; 0.377 in assay [4]; 1.06 in [5]; 0.503 in assay [6]. The composite z-score in assay [7] is 0.85; in [9], 0.827; in assay [10], -0.248; in [11], 1.55; in assay [15], 2.08; in [17], -0.117. The composite z-score is 0.579 in [18], 1 in assay [19] and -0.02 in [20]. In addition, the z-score is 1.5 (inactive) in [8]; -0.395 (inactive) in [12]; 0.0418 (inactive) in assay [13]; -0.0655 (inactive) in [14]; 0.187 (inactive) in assay [16].
Consider `COC(=O)CC=C1c2ccccc2[C@H](OC)[C@H]1C`, for which the composite z-score in assay [1] is -0.033; in assay [2], -0.113; in [3] it was -0.0044; in assay [4], 0.234; in [5], -0.0929; in assay [6], -0.395. The composite z-score is -0.293 in assay [7]; 0.137 in assay [9]; -0.0296 in assay [10]; -0.32 in [11]; -0.655 in [15]; -0.0732 in [17]. Moreover, the composite z-score in [18] was 0.189; in [19], -0.562; in [20], -0.0657. Further, the z-score is 0.009 (inactive) in assay [8]; 0.649 (inactive) in assay [12]; 0.863 (inactive) in assay [13]; 0.387 (inactive) in [14]; 0.194 (inactive) in assay [16].
Turning to `C[C@@H](c1ccccc1)N1C(=O)[C@H]2[C@H]3[C@H](O)[C@H](O)CC(=NNC(=O)OCc4ccccc4)[C@@H]3CC[C@H]2C1=O`, the composite z-score in [1] is -0.909; in [2] it was 2.62; in assay [3], -0.203; in [4], -0.261; in [5], -0.155; in [6], -0.536. Moreover, the composite z-score in [7] was 1.22; in assay [9], 0.0473; in [10] it was 0.161; in assay [11] it was 1.57; in assay [15], 0.0265; in [17], -0.19. Also, the composite z-score in assay [18] is 1.89; in assay [19], -0.11; in assay [20] it was -0.508. Besides, the z-score in assay [8] is -0.491 (inactive); in assay [12], -0.291 (inactive); in assay [13], 0.452 (inactive); in assay [14], 5.24 (inactive); in [16], 0.482 (inactive).
On to `CC(=O)OC[C@H]1O[C@H](CC=NO[C@@H](C)c2cn([C@H](CO)Cc3ccccc3)nn2)C=C[C@@H]1OC(C)=O`, for which the composite z-score was -0.513 in assay [1]; 0.386 in assay [2]; -0.104 in assay [3]; 0.649 in [4]; 0.804 in assay [5]; 1.24 in [6]. The composite z-score in assay [7] was 0.732; in [9], 0.275; in assay [10], 0.225; in assay [11], 1.56; in [15], 0.96; in [17], -0.0137. Further, the results for the composite z-score in [18], in assay [19] and in [20] were 0.336, 0.55 and 0.0035, respectively. The z-score was 0.386 (inactive) in [8]; -0.283 (inactive) in [12]; -0.359 (inactive) in assay [13]; -0.346 (inactive) in assay [14]; -0.477 (inactive) in assay [16].
